Assay outcomes: PubChem, Broad Institute
The full list was thinned out, with hits kept by preference.
NOMO-1 viab: STK33 inhibitor candidate reducing NOMO-1 cell viability; NOMO-1 AML viability, CellTiter-Glo luminescence, 72 h; inhibition, % (concentration not given with the values); actives 7.5% (n = 37,000); in the data active means inhibition above about 80%; inconclusive means no clear call, values can overlap the other calls
ROS inducer: cancer cell ROS induction. actives 2% (n = 46,000). AID 624156. ROS induction (% of piperlongumine), % at 10 µM. U2OS ROS induction, H2DCF-DA fluorescence; in the data active means ROS induction above about 79%, passing the limit was not always enough; inconclusive means no clear call, values can overlap the other calls;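 further: 0% = DMSO vehicle median and 100% = reference compound median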
* hit, by the source's call; ? = inconclusive; / = no result given.

SMILES | NOMO-1 viab | ROS inducer
COCCOC(=O)N1C(=O)[C@@]2(c3cc(C#CCC(C(=O)OC)C(=O)OC)ccc31)[C@H](C(N)=O)[C@H]1C(=O)O[C@H](c3ccccc3)[C@H](c3ccccc3)N1[C@@H]2c1ccccc1OCCO | / | 162*
COc1ccc(NC(=O)Nc2ccc3c(c2)CC(=O)N([C@@H](C)CO)C[C@H](C)[C@H](CN(C)Cc2ccc(-c4ccccc4)cc2)O3)cc1 | 128* | 20
C[C@H](CO)N1C[C@H](C)[C@@H](CN(C)Cc2ccc(C(=O)Nc3ccccc3N)cc2)Oc2ccc(NC(=O)Cc3ccccc3)cc2C1=O | 4 | 1
Cc1ccc(-c2nnc(SCC(=O)Nc3cccc([N+](=O)[O-])c3)n2-c2ccccc2)cc1Cl | 20 | -8
CN(C)c1nc(Cl)nc(N(C#N)CN2C(=O)c3ccccc3C2=O)n1 | 105* | 168*
Cc1nc2c(-c3ccc(Cl)cc3)c(C(F)(F)F)[nH]n2c(=O)c1Cc1ccccc1 | / | -18
COc1ccccc1NC(=O)/C=C\c1ccco1 | 107* | 36
C[C@@H]1CN([C@@H](C)CO)C(=O)c2cc(NC(=O)NC3CCCCC3)ccc2O[C@H]1CN(C)S(=O)(=O)c1ccccc1 | 8 | 17
Cc1cccc(NC(=O)CSc2nnc(-c3ccc(Cl)cc3)n2-c2cccc(C)c2)c1 | 128* | -11
Cc1ccc(NC(=O)CSc2nnc(-c3cccnc3)n2-c2ccc(Br)cc2)cc1F | 33 | 77*
COc1cc(NC(=O)COc2cccc(C)c2C)ccc1NC(=O)c1ccccc1Cl | 26 | -2
C[C@H](CO)N1C[C@H](C)[C@H](CN(C)Cc2cccc(O)c2)OCc2cnnn2CCCC1=O | / | -7
C/C=C1/[C@H](O[C@@H]2O[C@H](CO)[C@@H](O)[C@H](O)[C@H]2O)OC=C(C(=O)OC)[C@H]1CC(=O)OCCc1ccc(OC(=O)C[C@@H]2C(C(=O)OC)=CO[C@@H](O[C@@H]3O[C@H](CO)[C@@H](O)[C@H](O)[C@H]3O)/C2=C/C)cc1 | 17 | -11
C[C@H]1CN([C@@H](C)CO)C(=O)c2cccc(NC(=O)c3ccc(-c4nccs4)cc3)c2O[C@@H]1CN(C)S(=O)(=O)c1cn(C)cn1 | 7 | -2
C[C@H](CO)N1C[C@H](C)[C@H](CN(C)S(=O)(=O)c2ccc(F)cc2)Oc2c(NS(=O)(=O)c3cn(C)cn3)cccc2C1=O | 10 | -15
COc1ccc(C)cc1NC(=O)CN(c1cccc(F)c1)S(C)(=O)=O | -9 | /
O=C(CSc1nc2ccccc2[nH]1)Nc1cccc2ccccc12 | 13 | -15
COc1ccccc1NC(=O)CSc1nc2sc(C)c(C)c2c(=O)n1-c1ccc(C)c(C)c1 | 35 | 51
COC(=O)Nc1nc2ccc(-c3n[nH]c(=O)c4ccccc34)cc2[nH]1 | 108* | 2
COC(=O)CN(c1cc([N+](=O)[O-])ccc1OC)S(C)(=O)=O | 100* | /
COc1ccc(NC(=O)N(C)C[C@@H]2Oc3ccc(NC(=O)Nc4ccc(F)cc4)cc3CC(=O)N([C@H](C)CO)C[C@H]2C)cc1 | 25 | 1
C[C@@H]1CN([C@H](C)CO)C(=O)Cc2cc(NC(=O)C3CC3)ccc2O[C@@H]1CN(C)Cc1ccc(Oc2ccccc2)cc1 | 31 | 66
COc1ccc(S(=O)(=O)Nc2cccc3c2O[C@H](CN(C)Cc2ccc(C(F)(F)F)cc2)[C@H](C)CN([C@@H](C)CO)C3=O)cc1 | 20 | 25
Cc1ccc(NC(=O)CSc2nnc(-c3ccc(Cl)c(Cl)c3)n2C)cc1C | 2 | /
O=S(=O)(Nc1cccc(C(F)(F)F)c1)c1ccccc1 | 22 | 8
SMILES | NOMO-1 viab | ROS inducer
O=C(NO)c1ccc(C(=O)N/N=C/c2ccc(O)c(O)c2)cc1 | / | 2
O=S(=O)(N[C@@H]1CCCN(Cc2ccc(OCCO)cc2)C1)c1cccc(F)c1 | / | 15
CCC(C)C(O)C(C)(O)/C=C/C1=CC2=C(Cl)C(=O)C(C)(O)C(O)C2=CO1 (stereo not drawn) | ? | -8
Cc1noc(C)c1S(=O)(=O)N(C)C[C@@H]1Oc2ccc(NC(=O)Nc3cccc4ccccc34)cc2CC(=O)N([C@H](C)CO)C[C@@H]1C | 24 | 3
Cc1noc(C)c1NC(=O)N(C)C[C@@H]1Oc2c(NC(=O)C3CCCCC3)cccc2C(=O)N([C@@H](C)CO)C[C@@H]1C | -6 | 0
CC(=O)N[C@H]1[C@H](O[C@H]2CC[C@@]3(C)C(CC[C@]4(C)C3CC=C3[C@@H]5CC(C)(C)CC[C@]5(C(=O)O)CC[C@]34C)C2(C)C)O[C@H](CO[C@@H]2OC[C@H](O)[C@H](O)[C@H]2O[C@@H]2OC[C@H](O)[C@H](O)[C@H]2O)[C@@H](O)[C@@H]1O (stereo partly drawn) | 120* | -23
C[C@@H]1CN([C@H](C)CO)C(=O)c2cccc(NC(=O)C3CCCCC3)c2O[C@H]1CN(C)CC1CC1 | 74 | 13
COc1ccc(NC(=O)Nc2ccc3c(c2)C(=O)N([C@H](C)CO)C[C@H](C)[C@H](CN(C)Cc2ccncc2)O3)cc1 | 94* | -5
Cn1c(=O)c2c(nc(NCc3cccnc3)n2Cc2ccc(F)cc2)n(C)c1=O | 12 | /
C[C@@H]1CCCCO[C@H](CN(C)Cc2ccc(C(F)(F)F)cc2)[C@@H](C)CN([C@H](C)CO)C(=O)c2cc(NC(=O)c3ccncc3)ccc2O1 | 18 | 17
C[C@@H]1CN([C@H](C)CO)C(=O)Cc2cc(NS(=O)(=O)c3ccc(F)cc3)ccc2O[C@@H]1CN(C)Cc1ccc(-c2ccccc2)cc1 | ? | 107*
Cc1cc(C)c(NC(=O)CSc2nc(-c3ccccc3)c(-c3ccccc3)[nH]2)c(C)c1 | 101* | -5
